# Measurements from publication PMC5540273 (PLoS ONE, 2017).
# Assays:
# Details in all cases: concentration: 1 μM, replicates: in singlicate; n = 1
# ASK2 = tested on: T1, ASK2
# T1 construct: gene MAP3K6
# AURKA = tested on: AURKA
# AURKB = tested on: AURKB
# AURKC = tested on: AURKC
# AXL = tested on: AXL
# BIKE = tested on: T2, BIKE
# T2 construct: gene BMP2K
# BLK = tested on: BLK
# BMPR1A = tested on: BMPR1A
# BMPR1B = tested on: BMPR1B
# BMPR2 = tested on: BMPR2
# BMX = tested on: BMX
# BRAF = tested on: BRAF
# BRK = tested on: T3, BRK
# T3 construct: gene PTK6
# BRSK1 = tested on: BRSK1
# BRSK2 = tested on: BRSK2
# BTK = tested on: BTK
# BUB1 = tested on: BUB1
# CAMK1B = tested on: CAMK1B
# CAMK1D = tested on: CAMK1D
# CAMK1G = tested on: CAMK1G
# 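Also: KINOMEscan kinase panel screen.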
SMILES,%Inh (ASK2),%Inh (AURKA),%Inh (AURKB),%Inh (AURKC),%Inh (AXL),%Inh (BIKE),%Inh (BLK),%Inh (BMPR1A),%Inh (BMPR1B),%Inh (BMPR2),%Inh (BMX),%Inh (BRAF),%Inh (BRK),%Inh (BRSK1),%Inh (BRSK2),%Inh (BTK),%Inh (BUB1),%Inh (CAMK1B),%Inh (CAMK1D),%Inh (CAMK1G)
Cc1cccc(Nc2nc(N[C@H]3CCCC[C@H]3N)ncc2C(N)=O)c1.Cl [GSK986310],6%,0%,24%,62%,59%,50%,67%,12%,0%,28%,13%,0%,20%,16%,13%,0%,89%,91.4%,61%,23%
CN(C)CCNS(=O)(=O)c1ccc(-c2ccnc3[nH]ccc23)cc1 [GSK977620],23%,2%,57%,85%,93.1%,82%,6%,0%,0%,0%,9%,0%,16%,19%,0%,0%,29%,0%,66%,8%
Cc1ccc(NC(=O)c2ccc(Cl)c(Cl)c2)cc1-c1ccc(C(=O)Nc2ccncc2)cc1 [GSK1398460],0%,7%,1%,67%,100%,40%,45%,0%,0%,0%,6%,34%,10%,7%,10%,0%,6%,28%,24%,0%
COc1ccc(C2=C(Nc3cccc(O)c3)C(=O)NC2=O)cc1 [SB-390766],7%,13%,33%,0%,35%,0%,0%,0%,0%,24%,0%,6%,21%,7%,49%,0%,50%,73%,27%,26%
COC(=O)Nc1nc2ccc(Oc3ccc(CC(=O)Nc4cc(C(F)(F)F)ccc4F)cc3)cc2[nH]1 [GW680903],0%,0%,60%,52%,23%,3%,32%,6%,0%,1%,16%,45%,20%,1%,0%,0%,63%,30%,0%,0%
O=C(Nc1n[nH]c2nc(-c3ccccc3)ccc12)C1CC1 [SB-708999],32%,22%,15%,8%,0%,40%,0%,0%,6%,10%,9%,4%,0%,54%,37%,40%,0%,35%,0%,79%
Cn1cc(-c2ccc3c(c2)CCN3C(=O)Cc2cc(F)cc(C(F)(F)F)c2)c2c(N)ncnc21 [GSK2635225],0%,20%,56%,54%,94%,23%,40%,0%,0%,0%,15%,0%,44%,0%,5%,0%,11%,41%,11%,0%
CC(C)NCC(Cc1ccccc1)NC(=O)c1cc(Br)c(-c2ccnc3[nH]ccc23)s1.Cl.Cl (centres unmarked) [GSK1383281],11%,95.1%,93.8%,91.7%,74%,79%,0%,0%,0%,8%,5%,0%,0%,0%,0%,0%,43%,29%,27%,0%
Cc1ccc(Nc2ccnc(Nc3ccc(C)c(F)c3)n2)cc1O.Cl [GW582868],0%,0%,0%,19%,32%,29%,51%,7%,30%,7%,12%,50%,50%,0%,0%,0%,44%,34%,0%,0%
Cn1cc(-c2ccc3c(c2)CCN3C(=O)Cc2cc(F)cc(F)c2F)c2c(N)ncnc21 [GSK2634140],0%,18%,92.6%,59%,89%,33%,72%,0%,5%,0%,11%,0%,22%,6%,0%,0%,9%,7%,28%,0%
Cc1cc(-c2ccnc(Nc3cccc(C#N)c3)n2)cc(C)c1O [GSK1440913],11%,47%,19%,70%,51%,99.5%,0%,0%,0%,16%,25%,4%,25%,2%,0%,14%,52%,24%,8%,22%
O=C(Nc1n[nH]c2cc(-c3cccs3)ccc12)C1CC1 [SB-731284],39%,42%,51%,42%,0%,84%,0%,2%,35%,24%,11%,68%,0%,54%,30%,54%,0%,0%,6%,0%
NCCC(NC(=O)c1cc(Br)c(-c2ccnc3[nH]ccc23)s1)c1ccccc1.O=C(O)C(F)(F)F.O=C(O)C(F)(F)F (centres unmarked) [GSK1307810],11%,87%,13%,99.7%,76%,100%,0%,0%,0%,52%,25%,0%,34%,1%,19%,24%,68%,52%,34%,21%
COc1cccc(-c2nc(-c3ccccc3)[nH]c2-c2ccncc2)c1 [SB-610250],11%,0%,39%,0%,15%,0%,60%,0%,0%,0%,0%,74%,16%,0%,0%,0%,95.6%,0%,5%,0%
O=C(O)C(F)(F)F.O=c1[nH]ccc2nc(N[C@@H]3CCNC3)nc(Nc3cc(Cl)cc(Cl)c3)c12 [GSK2188764],4%,97.3%,75%,69%,92.1%,97.6%,0%,0%,0%,70%,27%,0%,5%,19%,8%,0%,99.2%,100%,97.9%,72%
Cc1ccc(C)c(NC(=O)Nc2ccc(C)c(-c3ccc(C(=O)Nc4ccncc4)cc3)c2)c1 [GSK1398473],0%,0%,21%,22%,90%,13%,0%,0%,0%,0%,0%,62%,25%,0%,0%,0%,4%,27%,13%,0%
CN(C)c1ncnc2nc[nH]c12 [SKF-31736],0%,12%,54%,0%,0%,0%,0%,0%,7%,46%,0%,9%,0%,0%,0%,0%,40%,0%,0%,8%
COc1cccc2c(-c3ccncc3)c(-c3ccc(F)cc3)nn12 [GW468513],0%,0%,0%,17%,13%,26%,49%,0%,0%,7%,11%,38%,1%,3%,0%,0%,90%,0%,0%,1%
COc1cccc(CC(=O)N2CCc3cc(-c4cn(C)c5ncnc(N)c45)ccc32)c1 [GSK2608899],12%,52%,87%,48%,96.2%,21%,36%,6%,6%,0%,0%,6%,53%,8%,0%,0%,0%,43%,19%,20%
